# Test results taken from the supplement of paper PMC4466140.
# Target: SpBzz1-D2
# Assay: SPOT peptide array binding signal intensity (averaged, normalized) (arbitrary units (background-subtracted, floor 0; scale differs between SH3 domains)); higher = stronger binding of the SH3 domain to the peptide
# Outline: (§1)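 Binding signal refers to normalized, background-subtracted spot intensity averaged over replicates, expressed in arbitrary units that differ between domains. GST-fused SH3 domains from four yeast species were incubated at 10 μg/ml overnight at 4°C on cellulose membranes of synthetic 15-mer peptides with cysteines replaced by serines. Bound protein was detected with anti-GST antibody, an HRP anti-mouse secondary and luminol, and quantified with Genespotter.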
row,Binder,SPOT peptide array binding signal intensity
1,QTREPNEPPPPSPAM,0.5
2,FTLPPPPPPPGLDEL,9.25

# Target: SpCyk3
# Assay: as above
# Outline: as §1
row,Binder,SPOT peptide array binding signal intensity
1,QTREPNEPPPPSPAM,0.5
2,FTLPPPPPPPGLDEL,≤ 0

# Target: SpHof1
# Assay: as above
# Outline: as §1
row,Binder,SPOT peptide array binding signal intensity
1,QTREPNEPPPPSPAM,≤ 0
2,FTLPPPPPPPGLDEL,2.5

# Target: SpHof1-2
# Assay: as above
# Outline: as §1
row,Binder,SPOT peptide array binding signal intensity
1,QTREPNEPPPPSPAM,7.75
2,FTLPPPPPPPGLDEL,1

# Target: SpHof1-3
# Assay: as above
# Outline: as §1
row,Binder,SPOT peptide array binding signal intensity
1,QTREPNEPPPPSPAM,≤ 0
2,FTLPPPPPPPGLDEL,5.75

# Target: SpHse1
# Assay: as above
# Outline: as §1
row,Binder,SPOT peptide array binding signal intensity
1,QTREPNEPPPPSPAM,≤ 0
2,FTLPPPPPPPGLDEL,≤ 0

# Target: SpLsb1
# Assay: as above
# Outline: as §1
row,Binder,SPOT peptide array binding signal intensity
1,QTREPNEPPPPSPAM,≤ 0
2,FTLPPPPPPPGLDEL,≤ 0

# Target: SpLsb4
# Assay: as above
# Outline: as §1
row,Binder,SPOT peptide array binding signal intensity
1,QTREPNEPPPPSPAM,≤ 0
2,FTLPPPPPPPGLDEL,≤ 0

# Target: SpMyo1
# Assay: as above
# Outline: as §1
row,Binder,SPOT peptide array binding signal intensity
1,QTREPNEPPPPSPAM,1240
2,FTLPPPPPPPGLDEL,1110

# Target: SpNbp2
# Assay: as above
# Outline: as §1
row,Binder,SPOT peptide array binding signal intensity
1,QTREPNEPPPPSPAM,≤ 0
2,FTLPPPPPPPGLDEL,≤ 0

# Target: SpPex13
# Assay: as above
# Outline: as §1
row,Binder,SPOT peptide array binding signal intensity
1,QTREPNEPPPPSPAM,2
2,FTLPPPPPPPGLDEL,≤ 0

# Target: SpRvs167
# Assay: as above
# Outline: as §1
row,Binder,SPOT peptide array binding signal intensity
1,QTREPNEPPPPSPAM,1.67
2,FTLPPPPPPPGLDEL,16.7

# Target: SpSla1-D1-D2
# Assay: as above
# Outline: as §1
row,Binder,SPOT peptide array binding signal intensity
1,QTREPNEPPPPSPAM,≤ 0
2,FTLPPPPPPPGLDEL,≤ 0

# Target: SpSla1-D3
# Assay: as above
# Outline: as §1
row,Binder,SPOT peptide array binding signal intensity
1,QTREPNEPPPPSPAM,≤ 0
2,FTLPPPPPPPGLDEL,≤ 0

# Target: AgAbp1
# Assay: as above
# Outline: as §1
row,Binder,SPOT peptide array binding signal intensity
1,FTLPPPPPPPGLDEL,≤ 0

# Target: AgBbc1
# Assay: as above
# Outline: as §1
row,Binder,SPOT peptide array binding signal intensity
1,FTLPPPPPPPGLDEL,≤ 0

# Target: AgBem1-D1
# Assay: as above
# Outline: as §1
row,Binder,SPOT peptide array binding signal intensity
1,FTLPPPPPPPGLDEL,≤ 0

# Target: AgBzz1-D1
# Assay: as above
# Outline: as §1
row,Binder,SPOT peptide array binding signal intensity
1,FTLPPPPPPPGLDEL,≤ 0

# Target: AgBzz1-D2
# Assay: as above
# Outline: as §1
row,Binder,SPOT peptide array binding signal intensity
1,FTLPPPPPPPGLDEL,3

# Target: AgCyk3
# Assay: as above
# Outline: as §1
row,Binder,SPOT peptide array binding signal intensity
1,FTLPPPPPPPGLDEL,≤ 0

# Target: AgFus1
# Assay: as above
# Outline: as §1
row,Binder,SPOT peptide array binding signal intensity
1,FTLPPPPPPPGLDEL,≤ 0

# Target: AgHof1
# Assay: as above
# Outline: as §1
row,Binder,SPOT peptide array binding signal intensity
1,FTLPPPPPPPGLDEL,85.8

# Target: AgHse1
# Assay: as above
# Outline: as §1
row,Binder,SPOT peptide array binding signal intensity
1,FTLPPPPPPPGLDEL,≤ 0

# Target: AgLsb1
# Assay: as above
# Outline: as §1
row,Binder,SPOT peptide array binding signal intensity
1,FTLPPPPPPPGLDEL,≤ 0

# Target: AgLsb4
# Assay: as above
# Outline: as §1
row,Binder,SPOT peptide array binding signal intensity
1,FTLPPPPPPPGLDEL,≤ 0

# Target: AgMyo5
# Assay: as above
# Outline: as §1
row,Binder,SPOT peptide array binding signal intensity
1,FTLPPPPPPPGLDEL,1170

# Target: AgNbp2
# Assay: as above
# Outline: as §1
row,Binder,SPOT peptide array binding signal intensity
1,FTLPPPPPPPGLDEL,≤ 0

# Target: AgRvs167
# Assay: as above
# Outline: as §1
row,Binder,SPOT peptide array binding signal intensity
1,FTLPPPPPPPGLDEL,0.833

# Target: AgSho1
# Assay: as above
# Outline: as §1
row,Binder,SPOT peptide array binding signal intensity
1,FTLPPPPPPPGLDEL,≤ 0

# Target: AgSla1-D1-D2
# Assay: as above
# Outline: as §1
row,Binder,SPOT peptide array binding signal intensity
1,FTLPPPPPPPGLDEL,4

# Target: AgSla1-D3
# Assay: as above
# Outline: as §1
row,Binder,SPOT peptide array binding signal intensity
1,FTLPPPPPPPGLDEL,≤ 0

# Target: CaAbp1-D1
# Assay: as above
# Outline: as §1
row,Binder,SPOT peptide array binding signal intensity
1,FTLPPPPPPPGLDEL,≤ 0

# Target: CaAbp1-D2
# Assay: as above
# Outline: as §1
row,Binder,SPOT peptide array binding signal intensity
1,FTLPPPPPPPGLDEL,≤ 0

# Target: CaBbc1
# Assay: as above
# Outline: as §1
row,Binder,SPOT peptide array binding signal intensity
1,FTLPPPPPPPGLDEL,≤ 0

# Target: CaBem1-D1
# Assay: as above
# Outline: as §1
row,Binder,SPOT peptide array binding signal intensity
1,FTLPPPPPPPGLDEL,≤ 0

# Target: CaBzz1-D1
# Assay: as above
# Outline: as §1
row,Binder,SPOT peptide array binding signal intensity
1,FTLPPPPPPPGLDEL,491

# Target: CaBzz1-D2
# Assay: as above
# Outline: as §1
row,Binder,SPOT peptide array binding signal intensity
1,FTLPPPPPPPGLDEL,23

# Target: CaCyk3
# Assay: as above
# Outline: as §1
row,Binder,SPOT peptide array binding signal intensity
1,FTLPPPPPPPGLDEL,≤ 0

# Target: CaFus1
# Assay: as above
# Outline: as §1
row,Binder,SPOT peptide array binding signal intensity
1,FTLPPPPPPPGLDEL,≤ 0

# Target: CaHof1
# Assay: as above
# Outline: as §1
row,Binder,SPOT peptide array binding signal intensity
1,FTLPPPPPPPGLDEL,0.5

# Target: CaHse1
# Assay: as above
# Outline: as §1
row,Binder,SPOT peptide array binding signal intensity
1,FTLPPPPPPPGLDEL,≤ 0

# Target: CaLsb1
# Assay: as above
# Outline: as §1
row,Binder,SPOT peptide array binding signal intensity
1,FTLPPPPPPPGLDEL,≤ 0

# Target: CaLsb4
# Assay: as above
# Outline: as §1
row,Binder,SPOT peptide array binding signal intensity
1,FTLPPPPPPPGLDEL,≤ 0

# Target: CaMyo5
# Assay: as above
# Outline: as §1
row,Binder,SPOT peptide array binding signal intensity
1,FTLPPPPPPPGLDEL,33.8

# Target: CaNbp2
# Assay: as above
# Outline: as §1
row,Binder,SPOT peptide array binding signal intensity
1,FTLPPPPPPPGLDEL,≤ 0

# Target: CaRvs167
# Assay: as above
# Outline: as §1
row,Binder,SPOT peptide array binding signal intensity
1,FTLPPPPPPPGLDEL,≤ 0

# Target: CaRvs167-3
# Assay: as above
# Outline: as §1
row,Binder,SPOT peptide array binding signal intensity
1,FTLPPPPPPPGLDEL,≤ 0

# Target: CaSho1
# Assay: as above
# Outline: as §1
row,Binder,SPOT peptide array binding signal intensity
1,FTLPPPPPPPGLDEL,≤ 0

# Target: CaSla1-D1-D2
# Assay: as above
# Outline: as §1
row,Binder,SPOT peptide array binding signal intensity
1,FTLPPPPPPPGLDEL,7

# Target: CaSla1-D3
# Assay: as above
# Outline: as §1
row,Binder,SPOT peptide array binding signal intensity
1,FTLPPPPPPPGLDEL,≤ 0

# Target: ScAbp1
# Assay: as above
# Outline: as §1
row,Binder,SPOT peptide array binding signal intensity
1,FTLPPPPPPPGLDEL,≤ 0

# Target: ScBbc1
# Assay: as above
# Outline: as §1
row,Binder,SPOT peptide array binding signal intensity
1,FTLPPPPPPPGLDEL,2

# Target: ScBem1-D1
# Assay: as above
# Outline: as §1
row,Binder,SPOT peptide array binding signal intensity
1,FTLPPPPPPPGLDEL,≤ 0

# Target: ScBzz1-D1
# Assay: as above
# Outline: as §1
row,Binder,SPOT peptide array binding signal intensity
1,FTLPPPPPPPGLDEL,12

# Target: ScBzz1-D2
# Assay: as above
# Outline: as §1
row,Binder,SPOT peptide array binding signal intensity
1,FTLPPPPPPPGLDEL,0.5

# Target: ScCyk3
# Assay: as above
# Outline: as §1
row,Binder,SPOT peptide array binding signal intensity
1,FTLPPPPPPPGLDEL,≤ 0

# Target: ScFus1
# Assay: as above
# Outline: as §1
row,Binder,SPOT peptide array binding signal intensity
1,FTLPPPPPPPGLDEL,≤ 0

# Target: ScHof1
# Assay: as above
# Outline: as §1
row,Binder,SPOT peptide array binding signal intensity
1,FTLPPPPPPPGLDEL,204

# Target: ScHse1
# Assay: as above
# Outline: as §1
row,Binder,SPOT peptide array binding signal intensity
1,FTLPPPPPPPGLDEL,≤ 0

# Target: ScLsb1
# Assay: as above
# Outline: as §1
row,Binder,SPOT peptide array binding signal intensity
1,FTLPPPPPPPGLDEL,0.25

# Target: ScLsb2
# Assay: as above
# Outline: as §1
row,Binder,SPOT peptide array binding signal intensity
1,FTLPPPPPPPGLDEL,≤ 0

# Target: ScLsb3
# Assay: as above
# Outline: as §1
row,Binder,SPOT peptide array binding signal intensity
1,FTLPPPPPPPGLDEL,≤ 0

# Target: ScLsb4
# Assay: as above
# Outline: as §1
row,Binder,SPOT peptide array binding signal intensity
1,FTLPPPPPPPGLDEL,≤ 0

# Target: ScMyo3
# Assay: as above
# Outline: as §1
row,Binder,SPOT peptide array binding signal intensity
1,FTLPPPPPPPGLDEL,1360

# Target: ScMyo5
# Assay: as above
# Outline: as §1
row,Binder,SPOT peptide array binding signal intensity
1,FTLPPPPPPPGLDEL,1880

# Target: ScNbp2
# Assay: as above
# Outline: as §1
row,Binder,SPOT peptide array binding signal intensity
1,FTLPPPPPPPGLDEL,1

# Target: ScPex13
# Assay: as above
# Outline: as §1
row,Binder,SPOT peptide array binding signal intensity
1,FTLPPPPPPPGLDEL,1

# Target: ScRvs167
# Assay: as above
# Outline: as §1
row,Binder,SPOT peptide array binding signal intensity
1,FTLPPPPPPPGLDEL,≤ 0

# Target: ScSho1
# Assay: as above
# Outline: as §1
row,Binder,SPOT peptide array binding signal intensity
1,FTLPPPPPPPGLDEL,≤ 0

# Target: ScSla1-D1-D2
# Assay: as above
# Outline: as §1
row,Binder,SPOT peptide array binding signal intensity
1,FTLPPPPPPPGLDEL,4.5

# Target: ScSla1-D3
# Assay: as above
# Outline: as §1
row,Binder,SPOT peptide array binding signal intensity
1,FTLPPPPPPPGLDEL,1.5

# Target: SpAbp1-D1
# Assay: as above
# Outline: as §1
row,Binder,SPOT peptide array binding signal intensity
1,FTLPPPPPPPGLDEL,≤ 0

# Target: SpBbc1
# Assay: as above
# Outline: as §1
row,Binder,SPOT peptide array binding signal intensity
1,FTLPPPPPPPGLDEL,≤ 0

# Target: SpBzz1-D1
# Assay: as above
# Outline: as §1
row,Binder,SPOT peptide array binding signal intensity
1,FTLPPPPPPPGLDEL,1530
